Results from PubChem BioAssay AID1159580 (chemical genetic matrix, 2015).
The whole screen tested about 5,500 compounds, of which about 2,000 (36%) were called active. Inconclusive results (about 18%) are left out. No stated cut-off is given here; in the data, active means normalized growth mostly below about 0.91 (no sharp cut-off); inconclusive means no clear call, values can overlap the other calls; inactive means mostly above about 0.92. This is one part of the list.

Assay: chemical genetic growth profiling, strain panel (AID 1159580);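 further: tested at 20 µM; growth read once vehicle control cultures reached saturation at 30 °C; 1 = growth at the plate median or of vehicle wells; lower values mean less growth of the strain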
Settings: growth OD

Measured: normalized growth

CC[C@H]1OC(=O)[C@H](C)[C@@H](O[C@H]2C[C@@](C)(OC)[C@@H](O)[C@H](C)O2)[C@H](C)[C@@H](O[C@@H]2O[C@H](C)C[C@H](N(C)C)[C@H]2O)[C@](C)(OC)C[C@@H](C)C(=O)[C@H](C)[C@@H](O)[C@]1(C)O
inactive: S. cerevisiae deletion strains, locus YAL013W, strain DEP1, active compounds read low 0.992 | S. cerevisiae deletion strains, locus YBR021W, strain FUR4, active compounds read low 1.01 | S. cerevisiae deletion strains, locus YBR229C, strain ROT2, active compounds read low 0.989 | S. cerevisiae deletion strains, locus YCL029C, strain bik1, active compounds read low 0.994 | S. cerevisiae deletion strains, locus YDL035C, strain GPR1, active compounds read low 0.977 | S. cerevisiae deletion strains, locus YDL074C, strain BRE1, active compounds read low 0.949 | S. cerevisiae deletion strains, locus YDL101C, strain DUN1, active compounds read low 0.992 | S. cerevisiae deletion strains, locus YDL134C, strain PPH21, active compounds read low 0.989 | S. cerevisiae deletion strains, locus YDL185W, strain tfp1, active compounds read low 0.994 | S. cerevisiae deletion strains, locus YDL192W, strain arf1, active compounds read low 0.966 | S. cerevisiae deletion strains, locus YDR101C, strain arx1, active compounds read low 0.973 | S. cerevisiae deletion strains, locus YDR150W, strain NUM1, active compounds read low 0.987 | S. cerevisiae deletion strains, locus YDR162C, strain NBP2, active compounds read low 0.974 | S. cerevisiae deletion strains, locus YDR318W, strain mcm21, active compounds read low 0.986 | S. cerevisiae deletion strains, locus YDR388W, active compounds read low 0.986 | S. cerevisiae deletion strains, locus YDR502C, strain sam2, active compounds read low 0.99 | S. cerevisiae deletion strains, locus YEL061C, strain CIN8, active compounds read low 0.985 | S. cerevisiae deletion strains, locus YER110C, active compounds read low 1.04 | S. cerevisiae deletion strains, locus YER155C, strain BEM2, active compounds read low 0.987 | S. cerevisiae deletion strains, locus YER167W, strain BCK2, active compounds read low 0.986 | S. cerevisiae deletion strains, locus YGL078C, strain dbp3, active compounds read low 1.01 | S. cerevisiae deletion strains, locus YGL086W, strain mad1, active compounds read low 0.969 | S. cerevisiae deletion strains, locus YGL248W, strain PDE1, active compounds read low 0.986 | S. cerevisiae deletion strains, locus YGR078C, strain PAC10, active compounds read low 0.991 | S. cerevisiae deletion strains, locus YGR135W, strain pre9, active compounds read low 0.989 | S. cerevisiae deletion strains, locus YGR229C, strain SMI1, active compounds read low 0.963 | S. cerevisiae deletion strains, locus YGR252W, strain gcn5, active compounds read low 0.932 | S. cerevisiae deletion strains, locus YHR030C, strain SLT2, active compounds read low 0.986 | S. cerevisiae deletion strains, locus YHR079C, strain IRE1 (second series), active compounds read low 0.983 | S. cerevisiae deletion strains, locus YHR094C, strain hxt1, active compounds read low 0.982 | S. cerevisiae deletion strains, locus YHR129C, strain ARP1, active compounds read low 0.981 | S. cerevisiae deletion strains, locus YHR200W, strain rpn10, active compounds read low 0.98 | S. cerevisiae deletion strains, locus YIL066C, strain RNR3, active compounds read low 0.985 | S. cerevisiae deletion strains, locus YIL073C, strain SPO22, active compounds read low 0.985 | S. cerevisiae deletion strains, locus YIL125W, strain kgd1, active compounds read low 1.01 | S. cerevisiae deletion strains, locus YIR030C, strain dcg1, active compounds read low 0.999 | S. cerevisiae deletion strains, locus YJL095W, strain BCK1, active compounds read low 0.971 | S. cerevisiae deletion strains, locus YJL134W, strain LCB3, active compounds read low 0.989 | S. cerevisiae deletion strains, locus YJL168C, strain set2, active compounds read low 0.978 | S. cerevisiae deletion strains, locus YJL187C, strain SWE1 (second series), active compounds read low 0.989 | S. cerevisiae deletion strains, locus YJR043C, strain POL32, active compounds read low 0.958 | S. cerevisiae deletion strains, locus YJR075W, strain HOC1, active compounds read low 0.954 | S. cerevisiae deletion strains, locus YKL009W, strain mrt4, active compounds read low 0.997 | S. cerevisiae deletion strains, locus YKL068W, active compounds read low 0.982 | S. cerevisiae deletion strains, locus YKL085W, strain MDH1 (second series), active compounds read low 0.978 | S. cerevisiae deletion strains, locus YKL085W, strain MDH1, active compounds read low 0.978 | S. cerevisiae deletion strains, locus YKL190W, strain CNB1, active compounds read low 0.967 | S. cerevisiae deletion strains, locus YKR001C, strain vps1, active compounds read low 0.999 | S. cerevisiae deletion strains, locus YLR039C, strain RIC1, active compounds read low 0.979 | S. cerevisiae deletion strains, locus YLR058C, strain SHM2, active compounds read low 0.987 | S. cerevisiae deletion strains, locus YLR102C, strain apc9, active compounds read low 0.997 | S. cerevisiae deletion strains, locus YLR262C, strain YPT6, active compounds read low 1.03 | S. cerevisiae deletion strains, locus YLR268W, strain sec22, active compounds read low 0.987 | S. cerevisiae deletion strains, locus YLR330W, strain CHS5, active compounds read low 0.992 | S. cerevisiae deletion strains, locus YLR342W, strain FKS1 (second series), active compounds read low 0.956 | S. cerevisiae deletion strains, locus YLR371W, strain rom2, active compounds read low 0.967 | S. cerevisiae deletion strains, locus YLR418C, strain cdc73, active compounds read low 0.916 | S. cerevisiae deletion strains, locus YML016C, strain PPZ1, active compounds read low 0.986 | S. cerevisiae deletion strains, locus YML032C, strain rad52, active compounds read low 0.971 | S. cerevisiae deletion strains, locus YML124C, strain tub3, active compounds read low 0.983 | S. cerevisiae deletion strains, locus YMR078C, strain ctf18, active compounds read low 1 | S. cerevisiae deletion strains, locus YMR223W, strain ubp8, active compounds read low 0.998 | S. cerevisiae deletion strains, locus YMR263W, strain SAP30, active compounds read low 0.987 | S. cerevisiae deletion strains, locus YMR307W, strain GAS1, active compounds read low 0.789 | S. cerevisiae deletion strains, locus YNL067W, strain RPL9B, active compounds read low 0.983 | S. cerevisiae deletion strains, locus YNL128W, strain TEP1, active compounds read low 0.979 | S. cerevisiae deletion strains, locus YNL153C, strain GIM3, active compounds read low 0.983 | S. cerevisiae deletion strains, locus YNL233W, strain BNI4, active compounds read low 0.982 | S. cerevisiae deletion strains, locus YNL250W, strain rad50, active compounds read low 1 | S. cerevisiae deletion strains, locus YNL271C, strain bni1, active compounds read low 1.01 | S. cerevisiae deletion strains, locus YNL298W, strain CLA4, active compounds read low 1.02 | S. cerevisiae deletion strains, locus YNL307C, strain MCK1, active compounds read low 1 | S. cerevisiae deletion strains, locus YNL322C, strain KRE1, active compounds read low 0.987 | S. cerevisiae deletion strains, locus YNR052C, strain pop2, active compounds read low 0.937 | S. cerevisiae deletion strains, locus YOL006C, strain TOP1, active compounds read low 0.757 | S. cerevisiae deletion strains, locus YOL012C, strain htz1 0.325 | S. cerevisiae deletion strains, locus YOL147C, strain pex11, active compounds read low 0.993 | S. cerevisiae deletion strains, locus YOR061W, strain CKA2, active compounds read low 0.987 | S. cerevisiae deletion strains, locus YOR069W, strain VPS5, active compounds read low 0.98 | S. cerevisiae deletion strains, locus YOR136W, strain idh2, active compounds read low 1.01 | S. cerevisiae deletion strains, locus YOR144C, strain elg1, active compounds read low 0.973 | S. cerevisiae deletion strains, locus YOR184W, strain ser1, active compounds read low 0.991 | S. cerevisiae deletion strains, locus YOR316C, strain cot1, active compounds read low 0.986 | S. cerevisiae deletion strains, locus YPL055C, strain LGE1, active compounds read low 0.962 | S. cerevisiae deletion strains, locus YPL241C, strain CIN2, active compounds read low 0.976 | S. cerevisiae deletion strains, locus YPR119W, strain clb2, active compounds read low 0.975 | S. cerevisiae deletion strains, locus YPR141C, strain kar3, active compounds read low 1.01 | S. cerevisiae deletion strains, locus YPR163C, strain tif3, active compounds read low 0.955 | S. cerevisiae deletion strains, locus YPR167C, strain met16, active compounds read low 0.996 | S. cerevisiae deletion strains, strain wtn01, active compounds read low 0.964 | S. cerevisiae strains, strain wild type, active compounds read low 0.982
